Reference: PubChem BioAssay (EPA / NIEHS)
Where “and” joins values, the source holds several entries; their conditions need not be identical. Equal entries are not always repeated. Records with an inconclusive call do not appear. Calls of active or inactive are those of the source. How the source made its calls, unless noted: active means hit-call score of the fitted dose curve at least 0.9, where 1 is the maximum; inactive means score below 0.9.

Key:
[1] = read-out: E-selectin (Homo sapiens) (UniProt P16581); assay: BSK_3C_Eselectin: BioMAP Diversity Plus: 3C Assay for Eselectin Biomarker Activity (AID 2283015); conditions: primary human endothelial cells (HUVEC); actives raise or lower the signal
Outline: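 Primary human umbilical vein endothelial cells (3C system) were dosed with chemical and cell-surface E-selectin measured by ELISA 24 h later. Bidirectional curve fitting used DMSO as negative control and baseline.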

[2] = read-out: Interleukin-1 alpha (IL1a), IL1A (gene 3552); assay: BSK_BE3C_IL1a: BioMAP Diversity Plus: BE3C Assay for Interleukin-1 alpha (IL1a) Biomarker Activity (AID 2283016); conditions: primary human bronchial epithelial cells; actives raise or lower the signal
Outline: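 IL-1a measured by ELISA after 24 h treatment of human primary bronchial epithelial cells, with gain or loss of signal fitted versus DMSO. Parallel cultures stained with SRB gauge overt cytotoxicity.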

[3] = read-out: Monocyte Chemoattractant Protein-1 (MCP1), CCL2 (gene 6347); assay: BSK_3C_MCP1: BioMAP Diversity Plus: 3C Assay for Monocyte Chemoattractant Protein-1 (MCP1) Biomarker Activity (AID 2283017); conditions: primary human endothelial cells (HUVEC); actives raise or lower the signal
Outline: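 Primary human umbilical vein endothelial cells (3C system) were exposed to test chemical for 24 h, after which MCP-1 was quantified by ELISA. Activity was fitted bidirectionally against DMSO as negative control and baseline.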

[4] = read-out: Human Leukocyte Antigen - DR isotype (HLADR), HLA-DRA (gene 3122); assay: BSK_3C_HLADR: BioMAP Diversity Plus: 3C Assay for Human Leukocyte Antigen - DR isotype (HLADR) Biomarker Activity (AID 2283019); conditions: primary human endothelial cells (HUVEC); actives raise or lower the signal
Outline: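 Primary human umbilical vein endothelial cells (3C system) were dosed with compound and cell-surface HLA-DR was quantified by ELISA at 24 h. Activity was fitted bidirectionally against DMSO as negative control and baseline.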

[5] = read-out: Interleukin-8 (IL8), CXCL8 (gene 3576); assay: BSK_3C_IL8: BioMAP Diversity Plus: 3C Assay for Interleukin-8 (IL8) Biomarker Activity (AID 2283020); conditions: primary human endothelial cells (HUVEC); actives raise or lower the signal
Outline: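 IL-8 was measured by ELISA in HUVEC cultures 24 h after chemical dosing, with gain or loss of signal fitted relative to DMSO. Parallel SRB total-protein staining tracked overt cytotoxicity.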

[6] = read-out: Monokine induced gamma interferon (MIG), CXCL9 (gene 4283); assay: BSK_3C_MIG: BioMAP Diversity Plus: 3C Assay for Monokine induced gamma interferon (MIG) Biomarker Activity (AID 2283021); conditions: primary human endothelial cells (HUVEC); actives raise or lower the signal;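 on AC50: MIG protein level measured by immunoassay in the treated endothelial cultures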
Outline: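 ELISA measurement of MIG in human umbilical vein endothelial cells 24 h after treatment. Cytotoxicity tracked by SRB staining in parallel cultures; gain or loss of signal fitted relative to DMSO.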

[7] = target: human Thyroid Receptor alpha (THRa1), THRA (gene 7067) (UniProt P10827); assay: ATG_THRa1_TRANS: Attagene TRANS-FACTORIAL HepG2 Assay for human Thyroid Receptor alpha (THRa1) (AID 2283014; active means hit-call score of the fitted dose curve at least 0.9, where 1 is the maximum)
Outline: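 HepG2 cells transiently transfected with multiplexed GAL4-UAS reporter units for exogenous chimeric THRa1-Gal4; reporter mRNA measured 24 h after dosing by RT-PCR, 6-FAM labelling, HpaI digestion and capillary electrophoresis. Gain-of-signal fitted versus DMSO baseline.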

[8] = target: human Retinoid X Receptor beta (RXRb), RXRB (gene 6257) (UniProt P28702); assay: ATG_RXRb_TRANS: Attagene TRANS-FACTORIAL HepG2 Assay for human Retinoid X Receptor beta (RXRb) (AID 2283013; active means hit-call score of the fitted dose curve at least 0.9, where 1 is the maximum)
Outline: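 Readout is reporter transcript induction after 24 h dosing. It is measured by RT-PCR of total RNA followed by fluorescent capillary electrophoresis. HepG2 liver cells carry transfected multiple reporter units driven by an exogenous RXRb-Gal4 fusion; activity is relative to DMSO.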

Measured: AC50

human Retinoid X Receptor beta (RXRb), RXRB (gene 6257), sequence (P28702 whole entry, looked up, the tested form may be a part): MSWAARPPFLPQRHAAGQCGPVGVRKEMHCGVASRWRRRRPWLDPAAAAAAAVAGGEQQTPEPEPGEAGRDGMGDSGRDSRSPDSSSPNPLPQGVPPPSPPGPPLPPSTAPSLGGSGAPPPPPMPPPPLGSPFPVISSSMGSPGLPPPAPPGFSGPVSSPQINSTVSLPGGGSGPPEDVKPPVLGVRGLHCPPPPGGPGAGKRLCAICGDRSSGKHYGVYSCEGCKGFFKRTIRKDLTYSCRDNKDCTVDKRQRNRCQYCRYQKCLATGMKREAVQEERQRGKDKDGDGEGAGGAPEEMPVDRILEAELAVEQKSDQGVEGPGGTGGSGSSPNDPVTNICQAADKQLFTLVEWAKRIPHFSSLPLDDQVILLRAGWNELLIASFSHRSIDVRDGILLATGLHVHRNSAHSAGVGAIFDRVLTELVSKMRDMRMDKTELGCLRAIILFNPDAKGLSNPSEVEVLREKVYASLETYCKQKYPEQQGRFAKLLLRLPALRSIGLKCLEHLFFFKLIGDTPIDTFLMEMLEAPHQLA
human Thyroid Receptor alpha (THRa1), THRA (gene 7067), sequence (P10827 whole entry, looked up, the tested form may be a part): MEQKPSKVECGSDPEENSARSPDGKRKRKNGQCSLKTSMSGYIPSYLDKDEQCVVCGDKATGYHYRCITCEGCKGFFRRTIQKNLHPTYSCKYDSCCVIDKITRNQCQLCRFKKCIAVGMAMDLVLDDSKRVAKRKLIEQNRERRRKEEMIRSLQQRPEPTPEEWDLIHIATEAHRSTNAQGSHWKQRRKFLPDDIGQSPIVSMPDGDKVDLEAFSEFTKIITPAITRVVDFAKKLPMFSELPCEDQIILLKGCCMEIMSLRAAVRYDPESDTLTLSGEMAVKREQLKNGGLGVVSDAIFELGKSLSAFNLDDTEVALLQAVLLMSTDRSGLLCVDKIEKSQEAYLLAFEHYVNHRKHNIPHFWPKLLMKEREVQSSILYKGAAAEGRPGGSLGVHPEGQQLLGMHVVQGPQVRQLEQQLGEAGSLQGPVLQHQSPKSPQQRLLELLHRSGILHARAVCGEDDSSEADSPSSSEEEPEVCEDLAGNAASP
E-selectin (Homo sapiens), sequence (P16581 whole entry, looked up): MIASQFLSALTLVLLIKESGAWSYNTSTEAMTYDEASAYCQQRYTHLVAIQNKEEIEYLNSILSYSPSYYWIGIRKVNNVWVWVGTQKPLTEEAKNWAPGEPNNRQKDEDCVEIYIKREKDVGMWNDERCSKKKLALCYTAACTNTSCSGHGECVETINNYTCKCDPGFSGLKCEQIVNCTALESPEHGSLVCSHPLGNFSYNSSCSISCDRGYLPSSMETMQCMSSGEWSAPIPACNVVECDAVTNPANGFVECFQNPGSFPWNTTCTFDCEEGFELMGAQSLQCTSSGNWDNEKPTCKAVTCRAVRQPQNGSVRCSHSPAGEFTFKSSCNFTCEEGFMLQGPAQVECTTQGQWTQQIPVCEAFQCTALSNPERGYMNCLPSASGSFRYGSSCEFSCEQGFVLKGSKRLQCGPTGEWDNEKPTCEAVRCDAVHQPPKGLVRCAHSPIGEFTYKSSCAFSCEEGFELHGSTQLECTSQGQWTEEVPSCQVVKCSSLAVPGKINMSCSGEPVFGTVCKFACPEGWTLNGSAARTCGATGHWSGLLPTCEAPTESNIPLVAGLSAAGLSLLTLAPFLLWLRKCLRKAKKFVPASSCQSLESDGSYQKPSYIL

CCOC(=O)c1ccccc1C(=C1C=C(Br)C(=O)C(Br)=C1)c1cc(Br)c(O)c(Br)c1
active: [1] 21 µM and 19.9 µM | [2] 4.38 µM and 4.46 µM | [3] 21.6 µM and 20.9 µM | [4] 19.5 µM and 16 µM | [5] 20.2 µM and 21.7 µM | [6] 23.6 µM and 21.7 µM

N=c1ccn2c(n1)O[C@H]1[C@H](O)[C@@H](CO)O[C@H]12
inactive: [7]

CC(C)C(=O)C(C)C
not listed: [8]
inactive: all other assays above

O=C(O)CCCCCCCCCC(=O)O
inactive: [8] | [7]

NCCCN1CCN(CCCN)CC1
inactive: [8] | [7]

O=CC1CC1
inactive: [7]

O=C1C=CC(=O)O1
inactive: [8] | [7]

CCCCCCCC[N+](C)(CCCCCCCC)CCCCCCCC
inactive: [7]

CC(=O)OC1C2(C)CCC(C2)C1(C)C (centres undefined)
inactive: [8] | [7]

O=C(c1ccc(O)cc1)c1ccc(O)cc1O
inactive: all assays above

O=[N+]([O-])c1ccc(CO)cc1
inactive: [8] | [7]
